# Measured values published in the supplement of paper PMC6607015.
# Counter-ions that a name gives are not always drawn.
# Legend:
# Settings in all cases: compound concentration in added solution (µM; 5 µl added to 20 µl cells): 10; 18 h
# A431 [1] = experiment: LBPA endosome anti-LBPA integrated intensity (sum per cell), Z-score; higher = more LBPA staining
# How it was run: (§1)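 Four 20× images per well were taken of HeLa MZ or A431 cells that had been seeded at 3,500 per well in 20 µl onto 5 µl of 10 µM compound solution in duplicate 384-well imaging plates. Before imaging, cells were incubated 18 h, fixed in 4% PFA and stained with 6C4 anti-LBPA antibody, filipin, propidium iodide and CellTracker green. Values are Z-scores normalised in AcuityXpress from MetaXpress-derived per-cell integrated LBPA or filipin intensity, either whole-cell or within LBPA endosomes.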
# HeLa MZ [2] = experiment: as above
# How it was run: as §1
# A431 [3] = experiment: whole-cell filipin (free cholesterol) integrated intensity, Z-score; higher = more cholesterol staining
# How it was run: as §1
# HeLa MZ [4] = experiment: as above
# How it was run: as §1
# A431 [5] = experiment: filipin (cholesterol) integrated intensity within LBPA endosomes, Z-score; higher = more cholesterol in LBPA endosomes
# How it was run: as §1
# HeLa MZ [6] = experiment: as above
# How it was run: as §1
Compound,LBPA endosome anti-LBPA integrated intensity (z-score) (A431 [1]),LBPA endosome anti-LBPA integrated intensity (z-score) (HeLa MZ [2]),whole-cell filipin (z-score) (A431 [3]),whole-cell filipin (z-score) (HeLa MZ [4]),filipin (z-score) (A431 [5]),filipin (z-score) (HeLa MZ [6])
COCC(=O)Nc1c(I)c(C(=O)NCC(O)CO)c(I)c(C(=O)N(C)CC(O)CO)c1I (configuration not stated) [Iopromide],-0.665,-1.68,-0.559,-0.164,-0.527,-0.574
O=C1CCC(N2C(=O)c3ccccc3C2=O)C(=O)N1 (configuration not stated) [Thalidomide],-0.476,-0.403,-0.887,-1.09,-0.544,-0.68
CCN(CC)CCOC(=O)C(c1ccccc1)c1ccccc1 [Adiphenine hydrochloride],-0.67,-1.15,-1.14,-0.931,-0.574,-0.637
O=C(O)c1cn(C2CC2)c2cc(N3CCNCC3)c(F)cc2c1=O [Ciprofloxacin hydrochloride hydrate],-0.633,-0.847,-0.925,-0.971,-0.579,-0.519
O=C(NCC1CCCCN1)c1cc(OCC(F)(F)F)ccc1OCC(F)(F)F (configuration not stated) [Flecainide acetate],0.848,1.72,1.08,0.76,0.948,0.836
O=C(COc1ccc(Cl)cc1)N1CCN(Cc2ccc3c(c2)OCO3)CC1 [Fipexide hydrochloride],-0.365,0.298,-0.792,-0.7,-0.47,-0.495
CS(=O)(=O)Nc1ccc([N+](=O)[O-])cc1Oc1ccccc1 [Nimesulide],-0.535,-0.741,-0.718,-0.259,-0.551,-0.716
Clc1ccc(CSC(Cn2ccnc2)c2ccc(Cl)cc2Cl)cc1 (configuration not stated) [Sulconazole nitrate],0.249,1.59,1.22,1.32,0.361,0.461
CC(C(=O)O)c1cccc(Oc2ccccc2)c1 (configuration not stated) [Fenoprofen calcium salt dihydrate],-0.519,-0.608,-0.389,-0.428,-0.476,-0.491
CCOC1O[C@H]([C@@H](COCc2ccccc2)OCc2ccccc2)[C@H](OCc2ccccc2)[C@H]1O (some centres not stated) [Tribenoside],0.543,2.34,0.649,1.71,0.264,0.525
CC1(C)O[C@@H]2C[C@H]3[C@@H]4C[C@H](F)C5=CC(=O)CC[C@]5(C)[C@H]4[C@@H](O)C[C@]3(C)[C@]2(C(=O)CO)O1 [Flurandrenolide],-0.226,-0.763,-0.173,0.429,-0.236,-0.297
c1ccc(CC2=NCCN2)cc1 [Tolazoline hydrochloride],-0.404,0.69,-0.609,-0.502,-0.487,-0.331
O=C1Nc2ccc(Cl)cc2[C@@](C#CC2CC2)(C(F)(F)F)O1 [Efavirenz],-0.71,-0.896,-0.938,-0.668,-0.569,-0.836
COc1ccc(C(=O)NCc2ccc(OCCN(C)C)cc2)cc1OC [Itopride],-0.646,-0.657,-0.844,-0.665,-0.581,-0.36
COc1ccccc1N1CCN(CCCCNC(=O)c2ccc3ccccc3c2)CC1,2.82,1.25,2.45,2.22,2.37,3.33
CC(C)(CO)C(O)C(=O)NCCCO (configuration not stated) [Panthenol (D)],-0.558,-0.28,-0.953,-0.974,-0.509,-0.649
CCCCC[C@H](O)/C=C/[C@@H]1[C@@H](C/C=C\CCCC(=O)O)[C@@H](O)C[C@H]1O [Dinoprost trometamol],-0.294,-0.303,-0.632,-0.582,-0.462,-0.236
CC(C)/N=c1\cc2n(-c3ccc(Cl)cc3)c3ccccc3nc-2cc1Nc1ccc(Cl)cc1 [Clofazimine],1.95,1.42,-0.119,-1.15,0.416,-0.0158
C=C1c2c(Cl)ccc(O)c2C(=O)C2=C(O)[C@]3(O)C(=O)C(C(N)=O)=C(O)[C@@H](N(C)C)[C@@H]3[C@@H](O)[C@H]12.O=C(O)c1cc(S(=O)(=O)O)ccc1O [Meclocycline sulfosalicylate],-0.505,-0.19,-0.811,-1.34,-0.554,-0.823
CCCCN(CCCC)CCC(O)c1cc2c(Cl)cc(Cl)cc2c2cc(C(F)(F)F)ccc12 (configuration not stated) [Halofantrine hydrochloride],1.7,-0.119,1.07,-0.0402,1.04,0.413
CCN(CC)CCNC(=O)COc1ccc(OC)cc1 [Mefexamide hydrochloride],-0.352,0.346,-0.627,-0.811,-0.519,-0.36
C[C@H]1C[C@H]2[C@@H]3CCC4=CC(=O)C=C[C@]4(C)[C@@]3(F)[C@@H](O)C[C@]2(C)[C@@]1(O)C(=O)CO [Betamethasone],-0.442,-0.354,-0.547,-0.354,-0.536,-0.463
COc1ccc2cc([C@H](C)C(=O)O)ccc2c1 [Naproxen],-0.53,-0.655,-0.923,-0.439,-0.525,-0.644
Cc1ccc(Cl)c(Nc2ccccc2C(=O)O)c1Cl [Meclofenamic acid sodium salt monohydrate],-0.528,-0.676,-0.856,-0.416,-0.531,-0.606

Compound,LBPA endosome anti-LBPA integrated intensity (z-score) (A431 [1]),LBPA endosome anti-LBPA integrated intensity (z-score) (HeLa MZ [2]),whole-cell filipin (z-score) (A431 [3]),whole-cell filipin (z-score) (HeLa MZ [4]),filipin (z-score) (A431 [5]),filipin (z-score) (HeLa MZ [6])
O=c1[nH]c(=O)n([C@H]2C[C@H](O)[C@@H](CO)O2)cc1C(F)(F)F [Trifluridine],-0.394,0.648,3.04,3.8,-0.544,-0.762
CCCCc1cc2ccccc2c(OCCN(C)C)n1 [Dimethisoquin hydrochloride],2.89,2.04,2.32,0.247,2.27,0.845
CN1CCN(C(c2ccccc2)c2ccccc2)CC1 [Cyclizine hydrochloride],-0.35,0.424,-0.0386,-0.181,-0.285,0.0272
CC1CCc2cc(F)cc3c(=O)c(C(=O)O)cn1c23 (configuration not stated) [Flumequine],-0.63,-0.763,-0.836,-0.225,-0.543,-0.72
CNCCc1ccccn1 [Betahistine mesylate],-0.418,-0.427,-0.443,-0.285,-0.457,-0.6
CC(=O)[C@H]1CC[C@H]2[C@@H]3C[C@H](C)C4=CC(=O)CC[C@]4(C)[C@H]3[C@@H](O)C[C@]12C [Medrysone],1.76,1,0.12,0.163,0.432,0.0722
CC(C)[N+](C)(CCOC(=O)C1c2ccccc2Oc2ccccc21)C(C)C [Propantheline bromide],-0.352,0.315,-0.217,0.064,-0.366,-0.177
CC1(C)S[C@@H]2[C@H](NC(=O)[C@H](N)c3ccc(O)cc3)C(=O)N2[C@H]1C(=O)O [Amoxicillin],-0.419,0.0287,-0.393,-0.0853,-0.524,-0.539
CCOC(=O)Nc1ccc2c(c1)N(C(=O)CCN1CCOCC1)c1ccccc1S2 [Moricizine hydrochloride],-0.59,0.328,-0.0401,0.0759,-0.436,0.233
N=C(N)NCCN1CCCCCCC1 [Guanethidine sulfate],-0.647,-1.05,-0.871,-0.0594,-0.596,-0.454
Cc1ncc([N+](=O)[O-])n1CCO [Metronidazole],-0.639,-1.28,-1.11,-0.583,-0.459,-0.544
CC(C)NC[C@H](O)COc1ccc(CC(N)=O)cc1 [(S)-(-)-Atenolol],-0.484,0.0669,-0.593,-0.509,-0.513,-0.661
CCn1nc(C(=O)O)c(=O)c2cc3c(cc21)OCO3 [Cinoxacin],-0.298,0.452,-0.393,-0.0614,-0.442,-0.322
Cc1onc(-c2ccccc2Cl)c1C(=O)N[C@@H]1C(=O)N2[C@@H]1SC(C)(C)[C@@H]2C(=O)O [Cloxacillin sodium salt],-0.451,-0.521,-0.641,-0.277,-0.516,-0.434
CCN(CC)CCN[C@@H](C(=O)OCCC(C)C)c1ccccc1 [Camylofine chlorhydrate],-0.334,0.886,-0.446,-0.605,-0.28,0.0537
Nc1ccc(S(=O)(=O)Nc2cnc3ccccc3n2)cc1 [Sulfaquinoxaline sodium salt],-0.491,-0.359,-0.235,-0.279,-0.43,-0.432
CC[C@H]1OC(=O)[C@H](C)[C@@H](O[C@H]2C[C@@](C)(OC)[C@@H](O)[C@H](C)O2)[C@H](C)[C@@H](O[C@@H]2O[C@H](C)C[C@H](N(C)C)[C@H]2O)[C@](C)(O)C[C@@H](C)C(=O)[C@H](C)[C@@H](O)[C@]1(C)O [Erythromycin],0.476,-0.196,0.409,-0.0449,0.977,0.203
CC(=O)OCC(=O)[C@@]1(O)CC[C@H]2[C@@H]3CCC4=CC(=O)C=C[C@]4(C)[C@@]3(F)[C@@H](O)C[C@@]21C [Isoflupredone acetate],-0.244,-0.851,-0.383,-0.16,-0.17,-0.357
Cc1cc(NS(=O)(=O)c2ccc(N)cc2)no1 [Sulfamethoxazole],-0.371,-0.141,-0.446,-0.158,-0.446,-0.3
CCCc1cc(C(N)=S)ccn1 [Prothionamide],-0.257,0.224,0.0431,-0.0396,-0.301,-0.377
Cc1c(OCC(F)(F)F)ccnc1C[S+]([O-])c1nc2ccccc2[nH]1 (configuration not stated) [Lansoprazole],-0.504,0.142,0.199,0.176,-0.31,-0.222
CCCCOc1cc(C(=O)OCCN(CC)CC)ccc1N [Benoxinate hydrochloride],1.79,1.63,0.624,-0.0981,0.826,0.624
C=CC1=C(C(=O)O)N2C(=O)[C@@H](NC(=O)/C(=N\O)c3csc(N)n3)[C@H]2SC1 [Cefdinir],-0.422,-0.414,-0.315,-0.322,-0.385,-0.46
